From PubChem BioAssay (NCI)
This is part of a sample that, as a whole, favours compounds with a hit. Of some 79,000 tested, about 15% had one in any assay. Values without a mark were called inactive. No stated cut-off is given here; in the data, active means growth inhibition above about 70%; inactive means the rest. Where a SMILES comes first, the peptide text is derived from it. [ ]: non-standard residue; d: D form. ΔPro = O=C(O)[CH]1C=CCN1

Experiment: NCI Yeast Anticancer Drug Screen. Data for the mec2-1 strain (AID 157)
Details: S. cerevisiae mec2-1 strain, at 50.0 µM, stronger effect = higher value
How it was run: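 Test agents were screened against the mec2-1 yeast strain, with defined DNA repair or cell cycle alteration. Growth was scored as inhibition against vehicle-only controls.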

SMILES	growth inhibition
N#Cc1c(C#N)c(-c2ccccc2)n(-c2ccccc2)c1N	12%
Cc1ccc(S(=O)(=O)N2CCSCCSCCSCCSCC2)cc1	-0.1%
CCCOc1cc2c(cc1C(C)(C)c1ccccc1)OCO2	-18.6%
CC(=O)NC(CCCc1ccccc1)C(=O)O (stereo not given)	9%
CC1CC(=O)N2CCCNC2=C1C#N (stereo not given)	4.6%
N#C/C(=C\c1c[nH]c2ccccc12)c1ccc([N+](=O)[O-])cc1	-10%
CCCCCCCCCCCCCCCCS(=O)(=O)N/N=C/c1ccc(N(C)C)cc1	13.3%
O=C(O)C1C=CCN1C(=O)C1C=CCN1C(=O)C1C=CCN1 (stereo not given) (H-[ΔPro]-[ΔPro]-[ΔPro]-OH; configuration not given here)	-38.6%
Nc1nc2c(c(-c3ccccc3)n1)CN(CCCC(=O)O)C2=O	14.8%
S=c1[nH]c(=S)c2nnn(-c3ccccc3)c2[nH]1	-38%
[Cu+2].[O-]C1c2c(ccc3ccccc23)-c2ccccc2C1N=Nc1ccccc1.[O-]c1c(N=Nc2ccccc2)c2ccccc2c2ccc3ccccc3c12 (stereo not given)	-20.7%
CCC(C)NC(=O)C1C2CCC(C2)C1C(=O)NC(C)CC (stereo not given)	-2.9%
CN(C)c1ccc(/C=N/NC(=O)c2cnc3ccccc3c2)cc1	-4.95%
CCOC(=O)c1ccc(NC(=O)Oc2ccc(C=O)cc2OC)cc1	5.3%
O=C(Nc1cc(Cl)c(I)cc1Cl)C(F)(F)F	10.8%
[Mn+2].[Mn+2].c1ccc2c(c1)-c1nc-2nc2[n-]c(nc3nc(nc4[n-]c(n1)c1ccccc41)-c1ccccc1-3)c1cc3c4nc5nc(nc6[n-]c(nc7nc(nc([n-]4)c3cc21)-c1ccccc1-7)c1ccccc61)-c1ccccc1-5	-0.9%
COC(=O)c1nc(N)nc(C(=O)OC)c1C(=O)c1ccc(Cl)cc1Cl	-0.6%
CCOC(=O)CSc1[nH]c2nc(C)nc(Cl)c2c1C#N	8.3%
O=C(O)CCCCl	-7.8%
OCC=C1CCCCCC1	6.8%

SMILES	growth inhibition
Cc1ncc([N+](=O)[O-])n1CCNC(=O)CCC(=O)NCCCn1ccnc1[N+](=O)[O-]	-22.9%
COc1cc(C(=O)Nc2ccc(S(=O)(=O)Nc3nc(C)cc(C)n3)cc2)cc(OC)c1OC	-21.9%
O=C1c2ccccc2C2(O)Oc3cccc(O)c3C12O (stereo not given)	4.55%
CCc1ccc(C(O)C(=O)O)cc1 (stereo not given)	7.95%
O=C(Sc1ccccc1)C1OC1c1ccccc1 (stereo not given)	28.6%
O=C1OC(c2cccc(Cl)c2)=N/C1=C\c1cccc([N+](=O)[O-])c1	12.3%
CC12CCCC3(CC(=O)C(C)(C)C3C(=O)C1)C2 (stereo not given)	-16.1%
N#Cc1c(-c2ccccc2)ssc1=S	25.1%
CC[N+](C)(CC)c1cccc(OC(=O)Nc2ccc(OC)cc2)c1	5.25%
Cc1ncc([N+](=O)[O-])n1CCNC(=O)CCn1ccnc1[N+](=O)[O-]	-43.7%
COc1ccc(-c2c(-c3ccccc3)c(-c3ccccc3)nn2-c2ccccc2)cc1	4.85%
N#C/C(=N\NC(=O)c1cccc(C(=O)N/N=C(\C#N)c2ccccc2Cl)n1)c1ccccc1Cl	-10.9%
[C-]#[N+]C1(c2ccccc2)C2CC3CC(C2)CC1C3 (stereo not given)	-7.05%
[Zn+2].c1ccc(-c2c3nc(c(-c4ccccc4)c4[n-]c(c(-c5ccccc5)c5nc(c(-c6ccccc6)c6[n-]c2c2ccccc62)-c2ccccc2-5)c2ccccc42)-c2ccccc2-3)cc1	-36.4%
O=C(Nc1ccccc1)SC1CCCCC1	4.95%
O=C(Nc1ccc(Cl)c(Cl)c1)c1ccc(C(=O)Nc2ccc(Cl)c(Cl)c2)cc1	19.1%
O=C(CN1CCOCC1)Nc1ccc(S(=O)(=O)c2ccc([N+](=O)[O-])cc2)cc1	15%
CCCCOC(=O)/C=C/C(=O)N1CCN(C(=O)/C=C/C(=O)OCCCC)C(C)C1 (stereo not given)	24.7%
O=C(c1ccccc1)c1ccc(Cl)c(Cl)c1	-23.3%
CNc1ccccc1C(=O)N/N=C/c1c(O)ccc2ccccc12	18.3%
